This is one part of a sample in which hits are shown more often than they occur.
nsP2pro inh – blocks chikungunya virus nsP2 protease peptide cleavage | FRET peptide cleavage, nsP2pro, fluorescence 1 h | Potency, µM (titrated, usually from 24.9 µM), for inactives: top-dose activity change, negative = inhibition, most hits filed as inhibitors | actives 1.1% (n = 31,000); further: nearly all actives have a fitted effect of over 60% in size
Target sequence (Q8JUX6 whole entry, looked up): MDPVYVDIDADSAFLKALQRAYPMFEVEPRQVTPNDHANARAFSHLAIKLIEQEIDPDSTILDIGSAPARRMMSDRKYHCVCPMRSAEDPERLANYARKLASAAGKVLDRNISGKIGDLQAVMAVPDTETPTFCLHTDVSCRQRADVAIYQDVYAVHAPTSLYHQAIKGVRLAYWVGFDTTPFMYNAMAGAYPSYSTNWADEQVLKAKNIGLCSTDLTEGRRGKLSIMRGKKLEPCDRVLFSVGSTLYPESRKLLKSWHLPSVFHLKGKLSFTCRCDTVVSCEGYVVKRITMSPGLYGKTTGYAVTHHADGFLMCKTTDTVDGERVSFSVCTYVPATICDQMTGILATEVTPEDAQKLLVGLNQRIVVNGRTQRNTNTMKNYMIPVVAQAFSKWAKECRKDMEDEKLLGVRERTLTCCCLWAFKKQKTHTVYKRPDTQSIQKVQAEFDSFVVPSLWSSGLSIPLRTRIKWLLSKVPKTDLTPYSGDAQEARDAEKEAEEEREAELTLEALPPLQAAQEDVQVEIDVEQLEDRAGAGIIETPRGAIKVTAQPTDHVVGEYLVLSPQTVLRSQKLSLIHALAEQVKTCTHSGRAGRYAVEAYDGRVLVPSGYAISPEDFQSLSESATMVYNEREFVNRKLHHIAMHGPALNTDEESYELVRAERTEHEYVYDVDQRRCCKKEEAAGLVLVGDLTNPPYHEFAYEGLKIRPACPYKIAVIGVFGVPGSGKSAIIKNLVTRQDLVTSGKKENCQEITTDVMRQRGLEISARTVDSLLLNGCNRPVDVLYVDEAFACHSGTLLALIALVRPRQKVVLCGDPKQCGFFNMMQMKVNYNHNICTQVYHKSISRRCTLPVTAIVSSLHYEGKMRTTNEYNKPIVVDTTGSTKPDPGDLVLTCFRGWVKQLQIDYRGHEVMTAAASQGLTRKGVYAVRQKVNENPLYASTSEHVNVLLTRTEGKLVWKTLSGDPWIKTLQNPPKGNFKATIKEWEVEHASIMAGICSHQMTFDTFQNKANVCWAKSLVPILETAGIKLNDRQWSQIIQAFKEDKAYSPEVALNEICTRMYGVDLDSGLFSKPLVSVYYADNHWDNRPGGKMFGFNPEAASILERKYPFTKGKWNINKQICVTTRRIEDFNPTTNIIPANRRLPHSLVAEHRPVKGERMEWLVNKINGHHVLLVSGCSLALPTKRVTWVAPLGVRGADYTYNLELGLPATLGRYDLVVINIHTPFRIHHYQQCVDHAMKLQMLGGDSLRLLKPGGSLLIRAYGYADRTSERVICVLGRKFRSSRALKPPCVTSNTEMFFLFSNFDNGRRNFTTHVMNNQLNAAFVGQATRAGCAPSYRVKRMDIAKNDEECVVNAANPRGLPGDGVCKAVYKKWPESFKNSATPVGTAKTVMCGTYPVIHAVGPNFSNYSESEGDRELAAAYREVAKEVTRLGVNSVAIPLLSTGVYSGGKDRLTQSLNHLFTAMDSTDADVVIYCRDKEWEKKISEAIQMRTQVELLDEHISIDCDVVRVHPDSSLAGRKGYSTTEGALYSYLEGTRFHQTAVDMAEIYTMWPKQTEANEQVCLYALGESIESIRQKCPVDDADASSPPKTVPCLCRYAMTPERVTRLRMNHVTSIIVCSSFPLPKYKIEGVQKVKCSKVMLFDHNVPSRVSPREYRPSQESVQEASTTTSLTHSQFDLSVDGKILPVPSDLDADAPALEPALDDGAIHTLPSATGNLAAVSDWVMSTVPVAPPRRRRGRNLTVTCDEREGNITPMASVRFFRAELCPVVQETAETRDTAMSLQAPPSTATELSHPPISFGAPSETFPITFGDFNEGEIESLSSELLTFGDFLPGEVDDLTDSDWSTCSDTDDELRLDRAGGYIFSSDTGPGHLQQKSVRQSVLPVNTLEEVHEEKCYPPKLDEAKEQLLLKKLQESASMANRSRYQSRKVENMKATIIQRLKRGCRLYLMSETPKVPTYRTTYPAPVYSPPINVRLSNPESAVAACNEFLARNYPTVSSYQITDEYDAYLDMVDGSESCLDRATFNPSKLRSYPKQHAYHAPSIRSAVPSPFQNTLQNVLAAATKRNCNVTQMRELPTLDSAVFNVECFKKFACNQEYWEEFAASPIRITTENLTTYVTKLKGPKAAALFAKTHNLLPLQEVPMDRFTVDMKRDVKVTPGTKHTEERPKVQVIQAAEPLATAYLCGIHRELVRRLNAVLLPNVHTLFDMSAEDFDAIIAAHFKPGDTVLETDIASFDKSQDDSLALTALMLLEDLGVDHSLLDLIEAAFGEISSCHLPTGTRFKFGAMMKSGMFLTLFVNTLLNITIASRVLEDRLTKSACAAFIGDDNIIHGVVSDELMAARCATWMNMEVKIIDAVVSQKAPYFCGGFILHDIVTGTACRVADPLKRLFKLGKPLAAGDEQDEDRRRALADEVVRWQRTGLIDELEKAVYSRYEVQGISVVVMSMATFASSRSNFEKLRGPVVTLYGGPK
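Recombinant nsP2pro (150 nM) was preincubated with compound 15 min at room temperature in 10 mM Tris-HCl pH 8.0, 0.01% Tween 20. Peptide 2 FRET substrate (2.5 uM) was then added and fluorescence read after 1 h. Seven-point series, up to 25 uM.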
CHIKV nsP2 cell – inhibits CHIKV nsP2 protease in cells; shares compounds with nsP2pro inh; cell-based CHIKV nsP2 protease reporter assay; Potency, µM (titrated, usually from 51.1 µM), for the others: at the top dose activity change, negative = inhibition, actives largely listed as inhibitors; actives 10% (n = 450); AID 1964100; further: nearly all actives have a fitted effect of over 70% in size
NSP2 full ctr – inhibits full-length CHIKV NSP2 enzyme; actives 39% (n = 410); Potency, µM (doses to about 50.7 µM), inactives show at the top dose activity change, negative = inhibition, hits mostly inhibitors; AID 1964101; shares compounds with nsP2pro inh; Full-length CHIKV NSP2 protease enzymatic counterscreen; further: nearly all actives have a fitted effect of over 65% in size
Furin counterscr – selectivity counter-screen for CHIKV nsP2 protease inhibitors: human furin; shares compounds with nsP2pro inh; Recombinant human furin enzymatic counterscreen, fluorogenic substrate; Potency, µM (highest dose often 50.6 µM), for the others: at the highest dose activity change, negative = inhibition, most hits filed as inhibitors; actives 6% (n = 410); AID 1964102
nsP2 NS23 pep – nsP2pro inhibition on native NS2/3 peptide substrate; shares compounds with nsP2pro inh; AID 1964103; Potency, µM (top dose mostly 51 µM), for the others: at the highest dose activity change, negative = inhibition, hits mostly inhibitors; actives 34% (n = 410); Purified CHIKV nsP2 protease, endogenous NS2/3 peptide cleavage; further: nearly all actives have a fitted effect of over 55% in size
Papain counter – selectivity counter-screen for CHIKV nsP2 protease inhibitors: papain; AID 1964104; purified papain protease activity, enzymatic inhibition; actives 5% (n = 410); shares compounds with nsP2pro inh; Potency, µM (highest dose often 51 µM), for the others: at the top dose activity change, negative = inhibition, usual class: inhibitors
nsP2pro conf qHTS – confirmation of CHIKV nsP2 protease inhibitors; shares compounds with nsP2pro inh; CHIKV nsP2 protease enzymatic activity, qHTS; Potency, µM (doses to about 25.5 µM), without a hit: at the top dose activity change, negative = inhibition, actives largely listed as inhibitors; actives 43% (n = 410); further: nearly all actives have a fitted effect of over 75% in size
HCV NS3 counter – HCV NS3/4A protease inhibition, counterscreen; shares compounds with nsP2pro inh; HCV NS3/4A protease biochemical counterscreen; Potency, µM (highest dose often 50.9 µM), hits mostly inhibitors; actives 20% (n = 410); AID 1964106; further: nearly all actives have a fitted effect of over 55% in size
Active calls of the source: *; i = inactive; ? = inconclusive; ! = not active in a repeat; [ ] = remark or other dose. The call rests on the fitted dose curve. On the % scale 0 is the no-effect control and ±100 the full control effect; potency means the concentration at half of the fitted maximal effect.

SMILES | nsP2pro inh | others
Cc1ccc(S(=O)(=O)c2ccc([N+](=O)[O-])o2)cc1 | 0.56µM* | CHIKV nsP2 cell=?;NSP2 full ctr=1.5µM*;Furin counterscr=-11%;nsP2 NS23 pep=4.6µM*;Papain counter=?;nsP2pro conf qHTS=0.56µM*;HCV NS3 counter=i
NCCc1c[nH]c2ccccc12 | -22%
Cc1cccc(C(=O)Nc2ccc(N3CCC(N4CCCCC4)CC3)c(C(=O)O)c2)c1 | 5µM* | CHIKV nsP2 cell=11%;NSP2 full ctr=4.6µM*;Furin counterscr=?;nsP2 NS23 pep=15µM*;Papain counter=-4%;nsP2pro conf qHTS=7.1µM*;HCV NS3 counter=2.6µM*
COc1ccc(-c2ccc(NC(=O)C3CCCC3)cc2)nn1 | i
O=C(NCc1c[nH]c2ncccc12)c1cccnc1 | 3%[39.2 µM]
CCCC(=O)O[C@H]1CN2CC[C@H](O)[C@@H]2[C@@H](O)[C@@H]1O | -9%
CCN(CC)C(=O)N[C@H]1C[C@@H]2c3cccc4[nH]cc(c34)C[C@H]2N(C)C1 | 22%
O=C(NCc1cccs1)c1ccc(Cn2c(SCc3ccc(F)cc3)nc3cccnc32)cc1 | 23%
CC(=O)c1cc([N+](=O)[O-])c(Sc2ccc(F)cc2F)s1 | -21%
COc1ccc(S(=O)(=O)ON=C2C=C(C)C(=O)C(C)=C2)cc1 | ? | CHIKV nsP2 cell=2.2µM*;NSP2 full ctr=?;Furin counterscr=-11%;nsP2 NS23 pep=6.5µM*;Papain counter=9.2µM*;nsP2pro conf qHTS=?;HCV NS3 counter=i
O=C(Nc1ccc(-c2nc3ccccc3[nH]2)cc1)c1ccc2sccc2c1 | -11%
O=C(Cc1ccc(Cl)cc1)Nc1cnccc1C(=O)O | 10%
CCOC(=O)c1ccc2nc(C)cc(Nc3cccc(C(=O)O)c3)c2c1 | 0%
Brc1cnc2nc(SCc3ccccc3)[nH]c2c1 | -4%
CC/C(C)=C/C(=O)OC1C(OC2(C)CCC3C(C4C(C)CCC42)C3(C)C)OC(C)C(O)C1O (configuration not stated) | ? | CHIKV nsP2 cell=?;NSP2 full ctr=5%[17.3 µM];Furin counterscr=-17%[17.3 µM];nsP2 NS23 pep=-2%[17.2 µM];Papain counter=?;nsP2pro conf qHTS=-10%[8.62 µM];HCV NS3 counter=i
OC(CN1CCN(c2cccc(Cl)c2)CC1)C(c1ccccc1)c1ccccc1 (configuration not stated) | 29%
CC(NC(=O)[C@H](Cc1ccccc1)NC(=O)OCc1ccccc1)C(=O)CF (some centres not stated) | -28%
O=C(NCc1ccnc2[nH]ccc12)c1ccccc1Cl | 4.5µM* | CHIKV nsP2 cell=24µM*;NSP2 full ctr=4.7µM*;Furin counterscr=-15%;nsP2 NS23 pep=19µM*;Papain counter=-10%;nsP2pro conf qHTS=12µM*;HCV NS3 counter=3µM*
Cc1cccc(N2CCN(c3ccc(C(=O)O)cc3NC(=O)c3cccc(Cl)c3)CC2C)c1 (configuration not stated) | ? | CHIKV nsP2 cell=13%;NSP2 full ctr=0%;Furin counterscr=-25%;nsP2 NS23 pep=18µM*;Papain counter=?;nsP2pro conf qHTS=8µM*;HCV NS3 counter=?
c1csc(CNc2ccc(N3CCCCC3)cc2)c1 | i
Cc1c(C(=O)OC2CCCCCC2)[nH]c2c1C(=O)CC(c1ccccc1Cl)C2 (configuration not stated) | -23%
COc1ccc(CCN2CC(NC(=O)Cn3ccc(C)n3)CC2=O)cc1 (configuration not stated) | i
Cc1occc1-c1ccc2ncnc(NCc3ncc[nH]3)c2c1 | i
Cc1cc(C)nc(NC(=S)N2CCN(c3ncnc4sccc34)CC2)c1 | -4%
O=C(O)c1ccc(-c2ccc3ncnc(NCC4CCCO4)c3c2)o1 (configuration not stated) | 4%
SMILES | nsP2pro inh | others
O=C(CC1C(=O)OCCN1Cc1ccccc1)Nc1cccc(C(F)(F)F)c1 (configuration not stated) | -16%
Cc1ccc(-c2cc(C(=O)Nc3ccc(-c4nn[nH]n4)cc3)c3ccccc3n2)cc1C | i
Cc1c(C(=O)OC2CCCCC2)[nH]c2c1C(=O)CC(c1ccccc1Cl)C2 (configuration not stated) | -15%
COc1ccc(CNC(=O)C2CN(S(=O)(=O)C3CC3)CC23CCCCC3)cc1 (configuration not stated) | -2%
CCN(CC)Cc1cccc(/C=C/c2nc3ccc(F)cc3c(=O)n2-c2ccccc2Cl)n1 | 37%
N#CNC(=O)c1ccc(-n2cccc2/C=C2\NC(=O)N(CC(=O)Nc3ccc(F)cc3)C2=O)cc1 | 0%
COc1ccc2nc(-c3ccc(F)cc3Cl)sc2c1 | -13%
CN1CCN(c2ncc3c(n2)CCN(Cc2ccc(Br)s2)C3)CC1 | ? | CHIKV nsP2 cell=?;NSP2 full ctr=18µM*;Furin counterscr=-9%;nsP2 NS23 pep=?;Papain counter=5%;nsP2pro conf qHTS=?;HCV NS3 counter=12µM*
CCC(C)C(N)C1=NC(C(=O)N[C@@H](CC(C)C)C(=O)N[C@H](CCC(=O)O)C(=O)N[C@H](C(=O)N[C@H]2CCCCNC(=O)[C@H](CC(N)=O)NC(=O)[C@@H](CC(=O)O)NC(=O)[C@H](Cc3cnc[nH]3)NC(=O)[C@@H](Cc3ccccc3)NC(=O)[C@H]([C@@H](C)CC)NC(=O)[C@@H](CCCN)NC2=O)[C@@H](C)CC)CS1 (some centres not stated) | 0.22µM*! | CHIKV nsP2 cell=12%[17.6 µM];NSP2 full ctr=0.14µM*;Furin counterscr=8µM*;nsP2 NS23 pep=1.1µM*;Papain counter=3.2µM*;nsP2pro conf qHTS=0.22µM*;HCV NS3 counter=8µM*
OCCN1CCN(CCCN2c3ccccc3C=Cc3ccccc32)CC1 | 8.8µM* | CHIKV nsP2 cell=-2%;NSP2 full ctr=?;Furin counterscr=-8%;nsP2 NS23 pep=-4%;Papain counter=2%;nsP2pro conf qHTS=0%;HCV NS3 counter=i
CCCCS(=O)(=O)c1oc(-c2cccs2)nc1S(=O)(=O)c1ccc(F)cc1 | ? | CHIKV nsP2 cell=3.7µM*;NSP2 full ctr=5.8µM*;Furin counterscr=3%;nsP2 NS23 pep=8.2µM*;Papain counter=-9%;nsP2pro conf qHTS=5µM*;HCV NS3 counter=i
C[C@H](N)[C@H](O)c1ccc(O)c(O)c1 | ? | CHIKV nsP2 cell=-65%;NSP2 full ctr=?;Furin counterscr=-10%[17.3 µM];nsP2 NS23 pep=9µM*;Papain counter=-9%[17.2 µM];nsP2pro conf qHTS=?;HCV NS3 counter=0.052µM*
COC[C@H]1OC(=O)c2coc3c2[C@@]1(C)C1=C(C3=O)C2CCC(=O)[C@@]2(C)C[C@H]1OC(C)=O (some centres not stated) | 9.9µM* | CHIKV nsP2 cell=-1%;NSP2 full ctr=-11%;Furin counterscr=-6%;nsP2 NS23 pep=-17%;Papain counter=-7%;nsP2pro conf qHTS=-25%;HCV NS3 counter=i
NC(=O)[C@@H]1CC[C@@H]2CN1C(=O)N2OS(=O)(=O)O | -8%
COc1ccc(OC)c(C(O)C(C)N)c1 (configuration not stated) | 0%
O=C(Nc1cccc(F)c1)c1cc(-c2ccc[nH]2)n[nH]1 | 88%
OC[C@H]1O[C@@H](OCCc2ccccc2)[C@H](O[C@@H]2OC[C@](O)(CO)[C@H]2O)[C@@H](O)[C@@H]1O | 8%[10 µM]
COc1ccccc1C(=O)NCC(c1cccnc1)N1CCc2ccccc2C1 (configuration not stated) | -17%
Cc1ccc(OCCn2c(CCNC(=O)c3ccsc3)nc3ccccc32)cc1 | 3%
CC(C)C[C@@H](N)C(=O)N[C@H]1C(=O)N[C@@H](CC(N)=O)C(=O)N[C@H]2C(=O)N[C@H]3C(=O)N[C@H](C(=O)N[C@H](C(=O)O)c4cc(O)cc(O)c4-c4cc3ccc4O)[C@H](O)c3ccc(c(Cl)c3)Oc3cc2cc(c3O[C@@H]2O[C@H](CO)[C@@H](O)[C@H](O)[C@H]2O[C@H]2C[C@](C)(N)[C@H](O)[C@H](C)O2)Oc2ccc(cc2Cl)[C@H]1O | -13%[10 µM]
O=S1(=O)CCN(CN2CCS(=O)(=O)NC2)CN1 | 10%
CC(C)c1nn2c(=O)cc(COC(=O)Cc3ccccc3)nc2s1 | -17%
O=C(O)c1cccc(-c2noc(-c3ccc(F)cc3)n2)c1 | i
COc1cc(CO)ccc1O[C@@H]1O[C@H](CO)[C@@H](O)[C@H](O)[C@H]1O | -1%
CCOC(=O)c1ccc2c(c1)c(C(C)=O)c(C)n2-c1ccc(OC)cc1 | -2%
